Source: the supplement of paper PMC10849652
Targets with a hit are over-represented here; the source holds about 8,800 in all. About 0.5% of all pairs of compound and target were hits. Unmarked numbers belong to inactive results.

Legend:
Assay in all cases: log2 fold change, soluble protein after heating vs DMSO (PISA); higher = thermal stabilisation; K562 lysate, 10 uM; active = over 0.2 and 3.5 SD of the protein, either way, in both replicates (recomputed)
[1] = compound: C=CC(=O)N1CCC[C@@H](n2nc(-c3ccc(Oc4ccccc4)cc3)c3c(N)ncnc32)C1 [ibrutinib]
In short: (§1)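 Thermal stability, expressed as log-two fold change relative to solvent controls, is given from duplicates. Crude K562 extract in PBS pH 7.4 with 1 mM MgCl2, at 1 mg/mL protein, was treated with 10 μM compound for 30 min and heated in aliquots for 3 min across 48°C-58°C. After pooling, adjustment to 0.5% NP-40 at 4°C and centrifugation at 21,000xg for 90 min, supernatant protein was measured by TMTpro 16plex LC-MS/MS with channel sums equalised.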

[2] = compound: CC(C)(C)Cn1c(N)nc2ccc(-c3[nH]c(C(C)(C)C)nc3-c3ccc(F)cc3)nc21 [ralimetinib]
In short: as §1

[3] = compound: CC(C)(O)CC(=O)NCCn1ccc2ncnc(Nc3ccc(Oc4cccc(C(F)(F)F)c4)c(Cl)c3)c21
In short: as §1

[4] = compound: CC(C)C1=C2N=C(C=C(N2N=C1)NCC3=CC=CC=C3)NCCCCCCN
In short: as §1

[5] = compound: CC1=C(C(CC(=O)N1)C2=CC=C(C=C2)C(F)(F)F)C(=O)NC3=C(C=C4C(=C3)C=NN4)F
In short: as §1

[6] = compound: CC1=C(C2=C(C=C1)C(=O)C3=CC=CC=C3N2CCCN)C
In short: as §1

[7] = compound: CC1=C(C=C(C=C1)NC(=O)C2=CC(=CC=C2)C(C)(C)C#N)NC3=CC4=C(C=C3)N=CN(C4=O)C
In short: as §1

[8] = compound: CC1=C(C=C(C=C1)NC(=O)C2=CC(=CC=C2)N(C)C)NC(=O)C3=CC=C(C=C3)O
In short: as §1

[9] = compound: CCCS(=O)(=O)Nc1ccc(F)c(C(=O)c2c[nH]c3ncc(-c4ccc(Cl)cc4)cc23)c1F [vemurafenib]
In short: as §1

[10] = compound: CCN(CCCOc1ccc2c(Nc3cc(CC(=O)Nc4cccc(F)c4)[nH]n3)ncnc2c1)CCOP(=O)(O)O [barasertib]
In short: as §1

[11] = compound: CC[C@@H]1C(=O)N(C)c2cnc(Nc3ccc(C(=O)NC4CCN(C)CC4)cc3OC)nc2N1C1CCCC1
In short: as §1

[12] = compound: CCn1c(C(=O)N(C2CC2)C2CC2)cc2c3c(ncn3C)c(Nc3cc(C)n(C)n3)nc21
In short: as §1

[13] = compound: CCn1cc(-c2ccnc3[nH]c(-c4cccc(CN(C)C)c4)cc23)c(-c2ccc(NC(=O)N(C)C)cc2)n1
In short: as §1

[14] = compound: CN1CCC(CNc2ccc3ncc(-c4cccc(OC(F)(F)F)c4)n3n2)CC1
In short: as §1

[15] = compound: CN1CCN(CCOc2cc(OC3CCOCC3)c3c(Nc4c(Cl)ccc5c4OCO5)ncnc3c2)CC1 [saracatinib]
In short: as §1

[16] = compound: CN1CCN(c2nc(C3=C(c4c[nH]c5ccccc45)C(=O)NC3=O)c3ccccc3n2)CC1 [sotrastaurin]
In short: as §1

[17] = compound: CC(=O)c1cnc2ccc(-c3cc(Cl)c(O)c(Cl)c3)nc2c1N[C@H]1CC[C@H](CN(C)C)CC1
In short: as §1

[18] = compound: CC1=CC=C(C=C1)SC2=C3C=C(SC3=CN=C2)C(=O)N
In short: as §1

[19] = compound: CCCS(=O)(=O)Nc1ccc(F)c(C(=O)c2c[nH]c3ncc(Cl)cc23)c1F
In short: as §1

[20] = compound: CC[C@@H]1C(=O)N(C)c2cnc(Nc3ccc(C(=O)N[C@H]4CC[C@H](N5CCN(CC6CC6)CC5)CC4)cc3OC)nc2N1C(C)C [volasertib]
In short: as §1

Sequence of UniProt Q9UPT9 (Q9UPT9 whole entry, looked up): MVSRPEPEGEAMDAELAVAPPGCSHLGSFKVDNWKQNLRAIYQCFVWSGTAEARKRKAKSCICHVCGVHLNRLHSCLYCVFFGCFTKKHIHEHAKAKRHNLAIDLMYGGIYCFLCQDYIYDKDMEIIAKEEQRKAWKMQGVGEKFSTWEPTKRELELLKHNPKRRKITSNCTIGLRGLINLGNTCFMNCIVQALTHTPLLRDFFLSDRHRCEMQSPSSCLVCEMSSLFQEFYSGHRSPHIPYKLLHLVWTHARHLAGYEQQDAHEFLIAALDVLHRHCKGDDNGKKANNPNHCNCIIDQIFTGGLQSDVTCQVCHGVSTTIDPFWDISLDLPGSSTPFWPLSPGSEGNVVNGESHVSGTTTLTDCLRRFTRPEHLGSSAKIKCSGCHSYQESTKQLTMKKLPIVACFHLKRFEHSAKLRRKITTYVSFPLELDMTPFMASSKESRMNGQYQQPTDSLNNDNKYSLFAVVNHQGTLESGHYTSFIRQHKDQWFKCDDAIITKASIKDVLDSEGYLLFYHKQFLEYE
Sequence of UniProt Q9UL40 (Q9UL40 whole entry, looked up): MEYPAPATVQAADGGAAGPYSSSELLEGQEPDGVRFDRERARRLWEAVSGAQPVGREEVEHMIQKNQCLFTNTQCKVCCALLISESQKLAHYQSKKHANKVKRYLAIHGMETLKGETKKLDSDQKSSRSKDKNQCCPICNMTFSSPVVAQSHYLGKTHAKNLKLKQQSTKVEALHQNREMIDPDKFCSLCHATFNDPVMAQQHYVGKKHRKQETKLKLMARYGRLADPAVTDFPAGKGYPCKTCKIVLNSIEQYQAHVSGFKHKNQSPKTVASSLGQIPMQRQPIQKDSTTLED
Sequence of UniProt O00488 (O00488 whole entry, looked up): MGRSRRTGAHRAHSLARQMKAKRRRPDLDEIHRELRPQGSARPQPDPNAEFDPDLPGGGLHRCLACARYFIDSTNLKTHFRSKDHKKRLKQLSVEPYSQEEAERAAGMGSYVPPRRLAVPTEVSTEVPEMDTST
Sequence of UniProt Q9BTA9 (Q9BTA9 whole entry, looked up): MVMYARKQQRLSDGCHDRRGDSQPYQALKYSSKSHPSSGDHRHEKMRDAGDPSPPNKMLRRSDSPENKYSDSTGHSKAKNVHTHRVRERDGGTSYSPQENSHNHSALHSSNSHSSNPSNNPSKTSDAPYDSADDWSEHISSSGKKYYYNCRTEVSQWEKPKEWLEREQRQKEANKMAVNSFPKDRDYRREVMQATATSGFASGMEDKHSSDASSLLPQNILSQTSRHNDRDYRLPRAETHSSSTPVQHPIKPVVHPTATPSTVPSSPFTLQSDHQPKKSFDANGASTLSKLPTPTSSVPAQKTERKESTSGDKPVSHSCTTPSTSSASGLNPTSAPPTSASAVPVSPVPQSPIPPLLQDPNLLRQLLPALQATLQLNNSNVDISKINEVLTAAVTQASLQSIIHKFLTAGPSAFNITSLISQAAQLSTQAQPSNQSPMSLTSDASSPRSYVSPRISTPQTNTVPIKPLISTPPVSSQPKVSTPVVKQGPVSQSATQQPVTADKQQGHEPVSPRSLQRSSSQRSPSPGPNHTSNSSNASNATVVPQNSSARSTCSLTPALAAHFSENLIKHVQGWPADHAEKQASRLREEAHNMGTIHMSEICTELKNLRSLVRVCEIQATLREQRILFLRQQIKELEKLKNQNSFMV
Sequence of UniProt Q9Y5A6 (Q9Y5A6 whole entry, looked up): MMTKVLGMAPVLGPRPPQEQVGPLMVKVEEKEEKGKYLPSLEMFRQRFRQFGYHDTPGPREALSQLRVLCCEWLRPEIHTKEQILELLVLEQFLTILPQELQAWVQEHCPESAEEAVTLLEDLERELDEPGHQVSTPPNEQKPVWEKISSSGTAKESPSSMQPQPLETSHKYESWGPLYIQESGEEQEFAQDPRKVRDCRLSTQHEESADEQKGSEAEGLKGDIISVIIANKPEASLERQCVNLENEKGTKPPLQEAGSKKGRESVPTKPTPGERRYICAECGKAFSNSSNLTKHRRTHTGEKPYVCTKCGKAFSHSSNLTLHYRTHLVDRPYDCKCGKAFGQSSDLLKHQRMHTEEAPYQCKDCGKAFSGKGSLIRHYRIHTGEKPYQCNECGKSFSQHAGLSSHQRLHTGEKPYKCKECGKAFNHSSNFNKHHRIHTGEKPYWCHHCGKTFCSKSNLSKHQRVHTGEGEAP
Sequence of UniProt Q6PHR2 (Q6PHR2 whole entry, looked up): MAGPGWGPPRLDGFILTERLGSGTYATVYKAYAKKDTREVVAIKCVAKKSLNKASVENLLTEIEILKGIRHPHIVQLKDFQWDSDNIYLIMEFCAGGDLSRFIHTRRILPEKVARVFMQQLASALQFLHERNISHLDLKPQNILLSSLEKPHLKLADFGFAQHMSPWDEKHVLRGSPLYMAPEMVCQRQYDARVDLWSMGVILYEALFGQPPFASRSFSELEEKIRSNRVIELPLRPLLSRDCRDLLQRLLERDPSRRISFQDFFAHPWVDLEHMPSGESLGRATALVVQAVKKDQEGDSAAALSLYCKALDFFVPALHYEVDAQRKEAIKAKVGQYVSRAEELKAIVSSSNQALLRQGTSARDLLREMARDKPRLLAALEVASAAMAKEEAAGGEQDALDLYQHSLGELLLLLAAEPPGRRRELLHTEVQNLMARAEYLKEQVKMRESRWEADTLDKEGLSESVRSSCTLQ
Sequence of UniProt P58557 (P58557 whole entry, looked up): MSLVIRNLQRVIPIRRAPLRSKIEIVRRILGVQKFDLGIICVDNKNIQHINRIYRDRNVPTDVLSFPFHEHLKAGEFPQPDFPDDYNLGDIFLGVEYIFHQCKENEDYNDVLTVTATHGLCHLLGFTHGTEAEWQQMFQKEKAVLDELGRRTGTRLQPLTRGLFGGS
Sequence of UniProt P40337 (P40337 whole entry, looked up): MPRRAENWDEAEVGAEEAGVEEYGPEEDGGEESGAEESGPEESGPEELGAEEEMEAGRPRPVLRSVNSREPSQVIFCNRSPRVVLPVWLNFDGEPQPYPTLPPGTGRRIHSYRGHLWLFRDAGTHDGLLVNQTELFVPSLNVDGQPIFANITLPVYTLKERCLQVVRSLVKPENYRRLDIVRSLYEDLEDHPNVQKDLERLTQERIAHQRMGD
Sequence of UniProt Q15072 (Q15072 whole entry, looked up): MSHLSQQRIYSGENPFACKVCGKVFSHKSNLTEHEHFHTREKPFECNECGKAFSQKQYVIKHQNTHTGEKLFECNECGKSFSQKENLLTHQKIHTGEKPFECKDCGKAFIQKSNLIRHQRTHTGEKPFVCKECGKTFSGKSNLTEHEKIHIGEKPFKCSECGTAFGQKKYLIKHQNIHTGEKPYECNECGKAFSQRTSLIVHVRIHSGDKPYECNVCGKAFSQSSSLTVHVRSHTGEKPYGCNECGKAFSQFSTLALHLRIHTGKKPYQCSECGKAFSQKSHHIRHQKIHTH

Target	log2 fold change [1]	log2 fold change [2]	log2 fold change [3]	log2 fold change [4]	log2 fold change [5]	log2 fold change [6]	log2 fold change [7]	log2 fold change [8]	log2 fold change [9]	log2 fold change [10]	log2 fold change [11]	log2 fold change [12]	log2 fold change [13]	log2 fold change [14]	log2 fold change [15]	log2 fold change [16]	log2 fold change [17]	log2 fold change [18]	log2 fold change [19]	log2 fold change [20]
ZNF644 (UniProt Q9H582)	0.07	-0.023	0.052	0.038	-0.061	0.042	-0.005	-0.02	0.027	0.045	0.047	-0.136	-0.05	-0.023	-0.086	0.013	–	–	–	–
UTRN isoform 2 (UniProt P46939)	-0.03	–	–	-0.012	–	–	–	–	–	-0.019	-0.318	–	0.148	-0.003	–	–	–	–	–	–
ZBTB40 (UniProt Q9NUA8)	–	0.096	-0.012	0.057	0.081	-0.042	0.009	-0.007	0.06	–	–	-0.014	-0.127	0.095	-0.017	-0.012	0.035	-0.044	-0.076	0.029
UNC13A (UniProt Q9UPW8)	–	–	–	0.022	-0.053	–	–	–	–	–	–	–	-1.79 (active)	0.531	–	–	–	–	–	–
YBEY (UniProt P58557)	–	–	–	0.016	–	-0.029	–	–	-0.119	–	-0.054	–	–	–	-0.058	–	–	–	–	–
ZSWIM8 isoform 4 (UniProt A7E2V4)	-0.08	0.101	-0.048	0.002	-0.017	0.28	-0.131	0.105	-0.173	0.22	0.039	0.038	-0.094	-0.071	0.018	0.039	–	–	–	–
ZNF652 (UniProt Q9Y2D9)	–	–	–	–	–	–	0.042	–	–	–	–	–	–	–	–	-0.034	–	–	–	–
WIPI2 isoform 6 (UniProt Q9Y4P8)	-0.021	–	–	–	–	–	–	–	–	0.04	–	–	-0.24	-0.016	–	–	–	–	–	–
ZYG11A (UniProt Q6WRX3)	0.228	0.082	-0.087	-0.159	0.046	–	–	0.052	–	0.286	–	-0.035	-0.16	0.011	–	–	0.063	-0.315	-0.15	-0.017
XPOT (UniProt F5GYW6)	–	–	–	–	–	–	–	–	–	–	–	–	–	–	–	–	-0.027	0.041	-0.204	-0.112
WAC isoform 5 (UniProt Q9BTA9)	–	0.059	-0.145	-0.038	–	0.127	–	0.096	–	–	–	0.047	–	–	-0.078	–	–	–	–	–
ZSCAN21 (UniProt Q9Y5A6)	–	–	–	–	–	–	–	–	–	–	-0.024	–	0.043	0.053	–	–	–	–	–	–
ZNF281 (UniProt Q9Y2X9)	–	-0.055	0.081	0.039	–	-0.008	-0.081	-0.041	–	–	–	0.011	–	–	-0.069	0.028	–	–	–	–
URGCP (UniProt Q8TCY9)	0.081	-0.07	-0.515 (active)	–	-0.05	0.008	–	-0.042	0.191	-0.023	–	-0.069	–	–	0	–	–	–	–	–
ZNF593 (UniProt O00488)	0.018	0.096	0.013	-0.081	–	-0.017	-0.028	-0.034	0.001	-0.026	-0.174	0.078	-0.012	0.016	-0.012	-0.105	0.17	-0.051	0.037	-0.034
VHL (UniProt P40337)	0.033	0.09	-0.027	0.06	-0.045	-0.109	-0.013	0.024	0.027	-0.005	-0.065	-0.054	0.11	-0.086	0.019	-0.038	–	–	–	–
USP22 (UniProt Q9UPT9)	-0.031	0.023	0.006	0.027	-0.057	-0.034	0.065	0.056	-0.019	0.008	0.026	0.034	0.031	0	-0.026	0.018	–	–	–	–
ZNF346 (UniProt Q9UL40)	-0.041	-0.019	-0.075	-0.012	-0.08	0.111	-0.019	-0.004	–	0.013	0.029	-0.018	0.017	-0.051	0.001	0.011	0.008	0.018	0.007	-0.047
ZNF845 (UniProt Q96IR2)	0.087	0.093	0	-0.061	-0.047	0.072	0.005	-0.012	0.085	0.088	–	0.135	-0.012	0.078	-0.019	-0.012	-0.039	-0.109	-0.024	-0.044
ZNF146 (UniProt Q15072)	–	–	–	–	–	-0.187	–	–	–	–	–	–	–	–	0.247	–	–	–	–	–
VASN (UniProt Q6EMK4)	–	0.332	0.172	-0.004	–	-0.255	–	-0.295	–	–	0.046	0.023	–	–	0.065	–	–	–	–	–
WEE1 (UniProt P30291)	-0.028	-0.017	-0.062	-0.031	-0.032	-0.012	0.023	-0.105	0.029	0.015	-0.25	-0.077	–	–	-0.016	-0.1	0.139	-0.038	0.056	-0.032
ULK3 isoform 4 (UniProt Q6PHR2)	-0.08	–	–	-0.091	–	-0.06	0.094	–	0.022	0.001	-0.196	–	-0.634 (active)	-0.285	0.18	-0.077	-0.024	0.08	-0.042	-0.139
